Source: the supplement of paper PMC6555819

Legend:
Assay in all cases: PBM binding z-score (relative to random genomic background probes); higher = stronger binding; sequences stand for … in GC…GCGATTGACAGCGTAGAATGAAGG
[1] = tested on: FXR:RXRa (NR concentration 270 nM, RXRa partner concentration 90 nM)
How it was run: (§1)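 Each nuclear receptor dimer, without ligand, was incubated for 1 h on custom Agilent 4×180K protein-binding microarrays. Binding was detected with antibodies against each partner (one per run), and scanned fluorescence was regression-normalized. The binding z-scores are referenced to random human genomic background probes.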

[2] = tested on: LXRa:RXRa (NR concentration 270 nM, RXRa partner concentration 90 nM)
How it was run: as §1

[3] = tested on: LXRa homodimer (NR concentration 270 nM)
How it was run: as §1

[4] = tested on: LXRb:RXRa (NR concentration 270 nM, RXRa partner concentration 90 nM)
How it was run: as §1

[5] = tested on: LXRb homodimer (NR concentration 270 nM)
How it was run: as §1

[6] = tested on: PPARa:RXRa (NR concentration 270 nM, RXRa partner concentration 90 nM)
How it was run: as §1

[7] = tested on: PPARg:RXRa (NR concentration 180 nM, RXRa partner concentration 90 nM)
How it was run: as §1

[8] = tested on: PPARg:RXRa 270nM:90nM, anti-RXR (NR concentration 270 nM, RXRa partner concentration 90 nM)
How it was run: as §1

[9] = tested on: PPARg:RXRa 30nM:10nM, anti-RXR (NR concentration 30 nM, RXRa partner concentration 10 nM)
How it was run: as §1

[10] = tested on: PPARg:RXRa 90nM:30nM, anti-RXR (NR concentration 90 nM, RXRa partner concentration 30 nM)
How it was run: as §1

ACTATTAGTTGACTTAGGTCAACCGATACGACGC
PBM binding z-score [1]: 1.69 | PBM binding z-score [2]: 2.25 | PBM binding z-score [3]: 1.71 | PBM binding z-score [4]: 2.39 | PBM binding z-score [5]: 1.28 | PBM binding z-score [6]: 2.29 | PBM binding z-score [7]: 1.35 | PBM binding z-score [8]: 1.35 | PBM binding z-score [9]: 0.53 | PBM binding z-score [10]: 0.993

TCTATTAGTTGAGTAGGGCAACCGAAACAGCGGA
PBM binding z-score [1]: 0.117 | PBM binding z-score [2]: -0.0688 | PBM binding z-score [3]: -0.201 | PBM binding z-score [4]: 0.0431 | PBM binding z-score [5]: 0.0555 | PBM binding z-score [6]: 0.964 | PBM binding z-score [7]: 0.351 | PBM binding z-score [8]: 1.65 | PBM binding z-score [9]: 3.14 | PBM binding z-score [10]: 2.23

CCTTATGGGTCACTGACAGGTTATAGCATTTGGA
PBM binding z-score [1]: 3.95 | PBM binding z-score [2]: 3.45 | PBM binding z-score [3]: 0.192 | PBM binding z-score [4]: 2.96 | PBM binding z-score [5]: -0.062 | PBM binding z-score [6]: 4.93 | PBM binding z-score [7]: 5.81 | PBM binding z-score [8]: 5.11 | PBM binding z-score [9]: 2.32 | PBM binding z-score [10]: 4.08

TCTATTAGTTTAAGGGCAACCGACGAGTCCGTTT
PBM binding z-score [1]: 1.36 | PBM binding z-score [2]: 1.32 | PBM binding z-score [3]: 0.766 | PBM binding z-score [4]: 1.32 | PBM binding z-score [5]: 0.433 | PBM binding z-score [6]: 1.33 | PBM binding z-score [7]: 0.0687 | PBM binding z-score [8]: 2.32 | PBM binding z-score [9]: 3.91 | PBM binding z-score [10]: 3.18

ATCTCTAGGTAACAGGTTCAGTGAAAGAGAGGAC
PBM binding z-score [1]: 0.507 | PBM binding z-score [2]: 0.677 | PBM binding z-score [3]: 0.529 | PBM binding z-score [4]: 0.67 | PBM binding z-score [5]: 1.09 | PBM binding z-score [6]: 1.8 | PBM binding z-score [7]: 2.61 | PBM binding z-score [8]: 2.9 | PBM binding z-score [9]: 1.5 | PBM binding z-score [10]: 2.78

TCTAGCAGGCCAGAGGGTCACTCGAGAGGTACGG
PBM binding z-score [1]: 0.927 | PBM binding z-score [2]: 0.659 | PBM binding z-score [3]: -0.59 | PBM binding z-score [4]: 0.806 | PBM binding z-score [5]: -1.36 | PBM binding z-score [6]: 2.11 | PBM binding z-score [7]: 1.36 | PBM binding z-score [8]: 2.59 | PBM binding z-score [9]: 1.79 | PBM binding z-score [10]: 2.52

CCTACTGGGCCATTCAGAGGTCATTGCTCATATG
PBM binding z-score [1]: 2.76 | PBM binding z-score [2]: 4.37 | PBM binding z-score [3]: 6.67 | PBM binding z-score [4]: 3.6 | PBM binding z-score [5]: 0.398 | PBM binding z-score [6]: 3.57 | PBM binding z-score [7]: 1.99 | PBM binding z-score [8]: 2.92 | PBM binding z-score [9]: 0.777 | PBM binding z-score [10]: 2.16

TTACCAAGGTGAAAGGTCGTTGGTGCACGCCTTG
PBM binding z-score [1]: 4.28 | PBM binding z-score [2]: 3.47 | PBM binding z-score [3]: 0.325 | PBM binding z-score [4]: 2.87 | PBM binding z-score [5]: -0.67 | PBM binding z-score [6]: 5.54 | PBM binding z-score [7]: 8.98 | PBM binding z-score [8]: 8.05 | PBM binding z-score [9]: 6.8 | PBM binding z-score [10]: 8.19

AGAATGAGGTTAATATCAGGGAAACAGAATACAT
PBM binding z-score [1]: 1.64 | PBM binding z-score [2]: 3.39 | PBM binding z-score [3]: 0.149 | PBM binding z-score [4]: 2.17 | PBM binding z-score [5]: 0.272 | PBM binding z-score [6]: 2.98 | PBM binding z-score [7]: 2.46 | PBM binding z-score [8]: 2.14 | PBM binding z-score [9]: 0.981 | PBM binding z-score [10]: 1.48

ACTATTAGTTAACTTAGGGCAACCGATACGACGC
PBM binding z-score [1]: 0.0468 | PBM binding z-score [2]: 1.21 | PBM binding z-score [3]: 0.294 | PBM binding z-score [4]: 0.256 | PBM binding z-score [5]: 0.392 | PBM binding z-score [6]: 0.281 | PBM binding z-score [7]: 1 | PBM binding z-score [8]: 0.361 | PBM binding z-score [9]: 0.616 | PBM binding z-score [10]: 0.282

CCTACTAGGCCAAAAAGGTCATTGATGCCGATAA
PBM binding z-score [1]: 3.79 | PBM binding z-score [2]: 4.67 | PBM binding z-score [3]: 3.6 | PBM binding z-score [4]: 4.54 | PBM binding z-score [5]: 0.985 | PBM binding z-score [6]: 4.84 | PBM binding z-score [7]: 3.56 | PBM binding z-score [8]: 4.24 | PBM binding z-score [9]: 1.54 | PBM binding z-score [10]: 3.67

ATCTCTAGGTAAAGATAGTTCAGTTAATGCAAAT
PBM binding z-score [1]: 0.733 | PBM binding z-score [2]: 4.33 | PBM binding z-score [3]: 1.07 | PBM binding z-score [4]: 1.39 | PBM binding z-score [5]: 0.619 | PBM binding z-score [6]: 0.689 | PBM binding z-score [7]: 0.743 | PBM binding z-score [8]: 0.482 | PBM binding z-score [9]: 0.448 | PBM binding z-score [10]: 0.659

ATACCAAGGTGATCGTGATGTCGTTGATACTAAC
PBM binding z-score [1]: 0.333 | PBM binding z-score [2]: 0.0372 | PBM binding z-score [3]: 0.013 | PBM binding z-score [4]: 0.116 | PBM binding z-score [5]: -0.0295 | PBM binding z-score [6]: 0.0573 | PBM binding z-score [7]: 0.279 | PBM binding z-score [8]: 0.281 | PBM binding z-score [9]: 0.217 | PBM binding z-score [10]: 0.0356

ATCGAAAGGTCGAAGGGGAGTATACCCACCCGAA
PBM binding z-score [1]: 4.05 | PBM binding z-score [2]: 3.15 | PBM binding z-score [3]: 0.303 | PBM binding z-score [4]: 2.7 | PBM binding z-score [5]: 0.76 | PBM binding z-score [6]: 4.19 | PBM binding z-score [7]: 3.19 | PBM binding z-score [8]: 2.91 | PBM binding z-score [9]: 1.16 | PBM binding z-score [10]: 1.99

ACTATGAGTTGACTTAGGGCAACCGATACGACGC
PBM binding z-score [1]: 0.53 | PBM binding z-score [2]: 0.591 | PBM binding z-score [3]: 0.2 | PBM binding z-score [4]: 0.365 | PBM binding z-score [5]: 0.578 | PBM binding z-score [6]: 0.327 | PBM binding z-score [7]: 1.08 | PBM binding z-score [8]: 0.524 | PBM binding z-score [9]: 0.371 | PBM binding z-score [10]: 0.418

ATCTGTAGGTAAAGATAGTTCAGTGAATGCAAAT
PBM binding z-score [1]: 0.274 | PBM binding z-score [2]: 4.33 | PBM binding z-score [3]: 0.422 | PBM binding z-score [4]: 0.986 | PBM binding z-score [5]: 0.477 | PBM binding z-score [6]: 0.733 | PBM binding z-score [7]: 0.782 | PBM binding z-score [8]: 0.571 | PBM binding z-score [9]: 0.256 | PBM binding z-score [10]: 0.391

ATCTCTAGTTAAAAGTTCAGTGAATCCCGAGGAT
PBM binding z-score [1]: 0.652 | PBM binding z-score [2]: 1.49 | PBM binding z-score [3]: 1.82 | PBM binding z-score [4]: 0.877 | PBM binding z-score [5]: 1.25 | PBM binding z-score [6]: 1.64 | PBM binding z-score [7]: 1.4 | PBM binding z-score [8]: 3.41 | PBM binding z-score [9]: 1.59 | PBM binding z-score [10]: 3.49

ACTATTAGTTGACTTTGGGCAACCGATACGACGC
PBM binding z-score [1]: 0.0915 | PBM binding z-score [2]: 0.0714 | PBM binding z-score [3]: 0.0306 | PBM binding z-score [4]: 0.155 | PBM binding z-score [5]: 0.67 | PBM binding z-score [6]: -0.00502 | PBM binding z-score [7]: 0.965 | PBM binding z-score [8]: 0.394 | PBM binding z-score [9]: 0.326 | PBM binding z-score [10]: 0.537

CCTACTCGGCCAAGGTCATTGATCAGTCAAAGCA
PBM binding z-score [1]: 3.57 | PBM binding z-score [2]: 3.69 | PBM binding z-score [3]: 2.12 | PBM binding z-score [4]: 3.18 | PBM binding z-score [5]: 0.93 | PBM binding z-score [6]: 3.52 | PBM binding z-score [7]: 1.32 | PBM binding z-score [8]: 2.35 | PBM binding z-score [9]: 0.335 | PBM binding z-score [10]: 1.69

TCTATTAGTTGATTTGGGCAACCGAAACAGCGGA
PBM binding z-score [1]: 0.267 | PBM binding z-score [2]: 0.602 | PBM binding z-score [3]: 0.223 | PBM binding z-score [4]: 0.863 | PBM binding z-score [5]: 1.2 | PBM binding z-score [6]: 0.657 | PBM binding z-score [7]: -0.145 | PBM binding z-score [8]: 1.83 | PBM binding z-score [9]: 3.74 | PBM binding z-score [10]: 3.01

CGTCCAGGGTCAAAGGTCAGTGAAGAGATGACGG
PBM binding z-score [1]: 7.97 | PBM binding z-score [2]: 6.14 | PBM binding z-score [3]: 1.67 | PBM binding z-score [4]: 6.18 | PBM binding z-score [5]: 0.58 | PBM binding z-score [6]: 7.21 | PBM binding z-score [7]: 10.5 | PBM binding z-score [8]: 8.6 | PBM binding z-score [9]: 7.61 | PBM binding z-score [10]: 8.6

TCATATAGGTAATACAAGTGAAAGTCGGCATCTA
PBM binding z-score [1]: 1.52 | PBM binding z-score [2]: 1.28 | PBM binding z-score [3]: 0.46 | PBM binding z-score [4]: 1.17 | PBM binding z-score [5]: 0.185 | PBM binding z-score [6]: 1.59 | PBM binding z-score [7]: 1.39 | PBM binding z-score [8]: 2.52 | PBM binding z-score [9]: 4.29 | PBM binding z-score [10]: 3.28

ACTATTAGTTGAGACGAGGGAAACCGATAGGTTG
PBM binding z-score [1]: 0.194 | PBM binding z-score [2]: 0.0182 | PBM binding z-score [3]: -0.36 | PBM binding z-score [4]: -0.399 | PBM binding z-score [5]: -0.0748 | PBM binding z-score [6]: -0.349 | PBM binding z-score [7]: 0.531 | PBM binding z-score [8]: -0.165 | PBM binding z-score [9]: 0.215 | PBM binding z-score [10]: 0.291
